# Where “and” joins values, the source holds several entries; their conditions need not be identical. Identical values can stand only once. Values without a mark were called inactive. Records with an inconclusive call do not appear. Entries that show only a call come without a potency. Calls of active or inactive are those of the source. Unless noted, calls come from the whole dose curve; as a rule, active = well fitted curve in the direction sought with a large enough effect in the repeat runs; inconclusive = weak or mixed curves; inactive = no such curve, though single readings can be large; an effect the other way counts as inactive or inconclusive.
# What was measured:
# [1] = qHTS assay to identify small molecule antagonists of the estrogen related receptor (ERR) signaling pathway from Tox21 library - cell viability counter screen (AID 1224834); note: nearly all actives have a fitted effect of over 30% in size; note: potency is the fitted concentration of half-maximal effect
# Outline: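 ERR reporter cells were plated 6 h before compound addition, then exposed to test compounds in DMSO for 17.5 h at 37 C. Viability was read as CellTiter-Fluor fluorescence after a 30-minute incubation at 37 C.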
# [2] = target: Luciferin 4-monooxygenase (Photinus pyralis) (UniProt P08659); assay: qHTS assay to identify small molecule inhibitors of firefly luciferase (AID 1224835); note: nearly all actives have a fitted effect of over 25% in size
# Outline: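 Biochemical qHTS: compounds run as interplate titrations against purified firefly enzyme, with D-luciferin and ATP each at its KM concentration. Light output recorded by CCD imaging.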
# [3] = qHTS assay to identify small molecule agonists of the constitutive androstane receptor (CAR) signaling pathway - cell viability counter screen (AID 1224836); note: nearly all actives have a fitted effect of over 45% in size
# Outline: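 23 h treatment, 37 C, 5% CO2. Cell line: HepG2 stably expressing hCAR with a CYP2B6-2.2kb construct. Co-treatment: PK11195, 0.75 uM final. Read-out: CellTiter-Fluor fluorescence intensity.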
# [4] = qHTS assay to identify small molecule antagonists of the constitutive androstane receptor (CAR) signaling pathway - cell viability counter screen (AID 1224837); note: nearly all actives have a fitted effect of over 45% in size
# Outline: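 HepG2 cells stably expressing hCAR and a CYP2B6-2.2kb reporter were plated and pre-incubated 4 hr at 37 C/5% CO2, then given compounds at 15 concentrations plus 50 nM CITCO (final). After 23 hr, viability was read by CellTiter-Fluor fluorescence.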
# [5] = target: Nuclear receptor subfamily 1 group I member 3 (Homo sapiens) (UniProt Q14994); assay: qHTS assay to identify small molecule agonists of the constitutive androstane receptor (CAR) signaling pathway (AID 1224839); note: nearly all actives have a fitted effect of over 15% in size; note: potency is the fitted concentration of half-maximal effect;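 for activation: HepG2 cells stably carrying human CAR and a CYP2B6 luciferase reporter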
# Outline: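 Compounds tested at 15 concentrations on HepG2 cells stably harbouring hCAR and CYP2B6-2.2kb reporter constructs, co-treated with PK11195 (0.75 uM final), 24 h at 37 C; luminescent reporter signal quantified.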
# [6] = qHTS assay to identify small molecule antagonists of the estrogen related receptor signaling pathway with the pleiotropic PPARgamma coactivator (PGC) from Tox21 10K library - cell viability counter screen (AID 1224840; active = well fitted cell-killing curve with a large enough effect in the repeat runs, not every such curve was filed as active; note: nearly all actives have a fitted effect of over 40% in size)
# Outline: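 PGC/ERR cells were seeded at 2,000 cells/well and left 6 hours at 37 C/5% CO2 before pin-tool addition of compounds in DMSO. After 17.5 hours at 37 C, CellTiter-Fluor was added and fluorescence read 30 minutes later.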
# [7] = target: Thyrotropin receptor (Homo sapiens) (UniProt P16473); assay: qHTS assay to identify small molecule agonists of the thyroid stimulating hormone receptor (TSHR) signaling pathway (AID 1224843; calls by dose curve; note: nearly all actives have a fitted effect of over 45% in size)
# Outline: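 Steps: seed 800 TSHR-HEK293 cells per well; add test compound and hold 30 min at ambient temperature; dispense cAMP-d2 then anti-cAMP cryptate; incubate 1 h at ambient; measure fluorescence intensity.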
# [8] = qHTS assay to identify small molecule agonists of the hypoxia (HIF-1) signaling pathway - cell viability counter screen (AID 1224844; calls by dose curve; note: nearly all actives have a fitted effect of over 50% in size)
# Outline: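 HRE-bla ME-180 cells in medium with 0.5% dialyzed FBS were preincubated 5 hrs at 37C, exposed to compounds for 17 hrs, then viability was read as CellTiter-Glo luminescence after 30 min at room temperature, in the reporter wells.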
# [9] = qHTS assay to identify small molecule agonists of H2AX (AID 1224845; active = well fitted activation curve with a large enough effect in the signal ratio in the repeat runs, not every such curve was filed as active; the % refers to the signal ratio)
# Outline: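 Wild-type CHO-K1 cells, plated overnight, exposed 3hr at 37C to 15 concentrations (0.76% DMSO final). Lysed, then HTRF anti-pH2AX (S139) cryptate and anti-H2AX-d2 antibodies, 24 hr room temperature; 665/620 nm emission read.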
# [10] = qHTS assay to identify small molecule agonists of the hypoxia (HIF-1) signaling pathway (AID 1224846; active = well fitted activation curve with a large enough effect in the signal ratio in the repeat runs, not every such curve was filed as active; the % refers to the signal ratio)
# Outline: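 HRE-bla ME-180 cells (beta-lactamase reporter under hypoxia response element) were plated at 2,000 cells/well in medium with 0.5% dialyzed FBS, rested 5 hrs, then given compounds in DMSO for 17 hrs at 37C, 5% CO2. Reporter induction was read with CCF4-AM FRET substrate.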
# [11] = qHTS assay to identify small molecule agonists of H2AX - cell viability counter screen (AID 1224847; calls by dose curve; note: top concentration of the series differs between compounds; nearly all actives have a fitted effect of over 30% in size)
# Outline: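 Compounds tested at 15 concentrations were incubated 3 hr at 37C with wild-type CHO-K1 cells; cellular ATP-based luminescence (CellTiter-Glo) indicated viability.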
# [12] = qHTS RealTime-Glo MT Cell Viability Assay in HepG2 cells - 24 hour (AID 1224867); note: nearly all actives have a fitted effect of over 50% in size
# Outline: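 Compound treatment began 5 h after plating HepG2 cells (600/well) with NanoLuc luciferase and prosubstrate. Plates stayed at 37 C for 40 h; luminescence was captured at six time points, 0 h through 40 h.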
# [13] = A CellTox Green Cytotoxicity Assay to monitor cytotoxicity in HEK293 cells - 0 hour (AID 1224869); note: nearly all actives have a fitted effect of over 50% in size
# Outline: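 HEK293 cells premixed with CellTox Green dye were seeded at 600 cells/well and left 5 h at 37 C/5% CO2 before pin transfer of 23 nL compound in DMSO. Fluorescence from dye bound to dead-cell DNA was read during 40 h treatment.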
# [14] = qHTS RealTime-Glo MT Cell Viability Assay in HepG2 cells - 40 hour (AID 1224870); note: nearly all actives have a fitted effect of over 50% in size
# Outline: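 HepG2 cells (600/well) mixed with RealTime-Glo MT reagent, settled 5 h at 37 C/5% CO2 before compound addition. Nonlytic NanoLuc luminescence from viable-cell prosubstrate reduction read repeatedly during 40 h treatment at 37 C.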
# [15] = qHTS assay to identify small molecule antagonists of the estrogen related receptor signaling pathway with the pleiotropic PPARgamma coactivator (PGC) from Tox21 10K library (AID 1224841; call rule not given here; note: potency is the fitted concentration of half-maximal effect)
# Outline: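 PGC/ERR reporter cells were seeded at 2,000 cells/well and held 6 hours at 37 C/5% CO2 before pin-tool addition of compounds in DMSO. After 18 hours at 37 C, One-Glo was added and luminescence read after 30 minutes at room temperature.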
# [16] = qHTS assay to identify small molecule agonists of the estrogen related receptor signaling pathway with the pleiotropic PPARgamma coactivator (PGC) from Tox21 10K library (AID 1224842); note: nearly all actives have a fitted effect of over 15% in size; note: potency is the fitted concentration of half-maximal effect
# Outline: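 PGC/ERR reporter cell line, 2,000 cells per well, incubated 6 h at 37 C before 23 nL compound in DMSO was added. After 18 h at 37 C, One-Glo luminescence read following 30 min at room temperature.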
# [17] = qHTS assay to identify small molecule agonists of the estrogen related receptor (ERR) signaling pathway from Tox21 library (AID 1224849; calls by dose curve; note: nearly all actives have a fitted effect of over 15% in size); conditions: ERR reporter cell line, ONE-Glo luciferase, 18 h; at 92.4 µM (top of the series) unless noted
# Outline: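 ERR reporter cell line (NTP) seeded, rested 6 h at 37 C/5% CO2, then pinned with Tox21 compounds in DMSO. After 18 h at 37 C, ONE-Glo luciferase luminescence was read following 30 min at room temperature.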
# [18] = qHTS RealTime-Glo MT Cell Viability Assay in HEK293 cells - 32 hour (AID 1224868); note: nearly all actives have a fitted effect of over 50% in size; note: potency is the fitted concentration of half-maximal effect; for activity change, negative = cytotoxic: top concentration of the series differs between compounds
# Outline: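 Quantitative high-throughput screen of the Tox21 10K library in HEK293: cells and RealTime-Glo reagents plated together, compound added at 5 h, luminescence monitored through 40 h at 37 C.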
# [19] = target: Nuclear receptor subfamily 1 group I member 3 (Homo sapiens) (UniProt Q14994); assay: qHTS assay to identify small molecule antagonists of the constitutive androstane receptor (CAR) signaling pathway (AID 1224838); note: nearly all actives have a fitted effect of over 40% in size
# Outline: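 HepG2 cells stably co-transfected with hCAR and a CYP2B6-2.2kb luciferase reporter were seeded 4 h before compound addition at 15 concentrations. Cells were stimulated with 50 nM CITCO (final) for 24 h at 37 C; luciferase luminescence was then read.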
# [20] = qHTS assay to identify small molecule antagonists of the estrogen related receptor (ERR) signaling pathway from Tox21 library (AID 1224848)
# Outline: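 Luminescent reporter read-out (ONE-Glo) from NTP's ERR cell line after 18 h treatment at 37 C with DMSO-dissolved Tox21 compounds; cells pre-plated 6 h beforehand at 2,000 per well.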
# Sequence of Luciferin 4-monooxygenase (Photinus pyralis) (P08659 whole entry, looked up): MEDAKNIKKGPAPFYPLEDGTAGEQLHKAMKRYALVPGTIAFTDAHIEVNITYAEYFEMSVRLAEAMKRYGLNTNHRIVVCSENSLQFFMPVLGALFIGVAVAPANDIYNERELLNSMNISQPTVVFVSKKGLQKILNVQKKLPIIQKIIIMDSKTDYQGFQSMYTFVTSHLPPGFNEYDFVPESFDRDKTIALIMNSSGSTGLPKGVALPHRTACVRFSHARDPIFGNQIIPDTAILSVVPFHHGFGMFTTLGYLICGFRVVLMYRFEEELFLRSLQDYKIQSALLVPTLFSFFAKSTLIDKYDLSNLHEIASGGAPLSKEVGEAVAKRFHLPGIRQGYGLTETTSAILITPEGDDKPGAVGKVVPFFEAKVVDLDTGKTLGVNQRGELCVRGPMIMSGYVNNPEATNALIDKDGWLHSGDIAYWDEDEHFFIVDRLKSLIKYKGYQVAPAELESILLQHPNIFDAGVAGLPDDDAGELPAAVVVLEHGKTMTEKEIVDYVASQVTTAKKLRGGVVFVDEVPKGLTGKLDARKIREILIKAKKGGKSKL
# Sequence of Nuclear receptor subfamily 1 group I member 3 (Homo sapiens) (Q14994 whole entry, looked up): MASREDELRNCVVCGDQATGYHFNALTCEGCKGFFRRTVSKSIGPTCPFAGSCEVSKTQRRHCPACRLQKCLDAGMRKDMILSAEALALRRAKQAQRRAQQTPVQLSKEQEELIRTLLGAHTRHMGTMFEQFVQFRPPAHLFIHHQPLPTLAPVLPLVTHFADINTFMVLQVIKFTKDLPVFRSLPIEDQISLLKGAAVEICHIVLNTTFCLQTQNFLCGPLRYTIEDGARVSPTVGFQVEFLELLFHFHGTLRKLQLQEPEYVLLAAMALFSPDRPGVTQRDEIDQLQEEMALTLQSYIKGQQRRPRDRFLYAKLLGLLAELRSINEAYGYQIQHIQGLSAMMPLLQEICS
# Sequence of Thyrotropin receptor (Homo sapiens) (P16473 whole entry, looked up): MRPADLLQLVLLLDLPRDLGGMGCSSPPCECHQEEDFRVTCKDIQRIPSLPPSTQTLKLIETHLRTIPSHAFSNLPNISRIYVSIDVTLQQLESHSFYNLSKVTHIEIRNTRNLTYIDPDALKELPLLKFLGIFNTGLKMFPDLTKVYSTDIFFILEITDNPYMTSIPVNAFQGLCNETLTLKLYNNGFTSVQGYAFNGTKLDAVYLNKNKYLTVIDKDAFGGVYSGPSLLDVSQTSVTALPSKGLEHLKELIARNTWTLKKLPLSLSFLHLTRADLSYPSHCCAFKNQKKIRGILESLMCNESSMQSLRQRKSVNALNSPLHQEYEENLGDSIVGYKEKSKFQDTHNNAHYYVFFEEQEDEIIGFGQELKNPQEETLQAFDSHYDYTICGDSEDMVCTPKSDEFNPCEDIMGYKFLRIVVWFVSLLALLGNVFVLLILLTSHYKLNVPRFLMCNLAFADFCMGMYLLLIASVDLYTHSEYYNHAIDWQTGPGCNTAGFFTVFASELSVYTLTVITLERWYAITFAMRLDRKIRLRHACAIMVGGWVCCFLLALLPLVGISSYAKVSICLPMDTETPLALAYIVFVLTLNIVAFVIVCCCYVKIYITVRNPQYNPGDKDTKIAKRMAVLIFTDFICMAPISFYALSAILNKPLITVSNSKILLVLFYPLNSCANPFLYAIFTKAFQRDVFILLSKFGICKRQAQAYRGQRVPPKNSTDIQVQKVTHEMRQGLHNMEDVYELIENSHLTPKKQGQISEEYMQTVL
compound,measurement,setting,value
COC(=O)c1cncn1C(C)c1ccccc1 (stereo not given),Potency,[1],inactive
same,Potency,[2],inactive
same,Potency,[3],inactive
same,Potency,[4],inactive
same,Potency,[5],inactive
same,Potency,[6],inactive
same,Potency,[7],inactive
same,Potency,[8],inactive
same,Potency,[9],inactive
same,outcome,[10],inactive
same,Potency,[11],inactive
same,Potency,[12],inactive
same,Potency,[13],inactive
same,Potency,[14],inactive
Cc1ccc2ccccc2c1,Potency,[1],inactive
same,Potency,[2],inactive
same,Potency,[3],inactive
same,Potency,[4],inactive
same,Potency,[6],inactive
same,Potency,[15],inactive
same,Potency,[16],inactive
same,Potency,[7],inactive
same,Potency,[8],inactive
same,Potency,[9],inactive
same,outcome,[10],inactive
same,Potency,[11],inactive
same,"activity change, positive = activation",[17],-0.842%
same,Potency,[12],inactive
same,Potency,[18],inactive
same,Potency,[13],inactive
O=C(O)C(F)(F)C(F)(F)C(F)(F)C(F)(F)C(F)(F)C(F)(F)C(F)(F)C(F)(F)C(F)(F)C(F)(F)F,Potency,[1],inactive
same,Potency,[2],inactive
same,Potency,[3],inactive
same,Potency,[4],inactive
same,Potency,[19],inactive
same,Potency,[6],inactive
same,Potency,[15],inactive
same,Potency,[16],57.9 µM (active)
same,Potency,[9],inactive
same,outcome,[10],inactive
same,Potency,[11],inactive
same,"activity change, positive = activation",[17],8.05%
same,Potency,[12],inactive
same,Potency,[18],inactive
same,Potency,[13],inactive
CCOP(=O)(OCC)Oc1ccc([N+](=O)[O-])cc1,Potency,[1],inactive
same,Potency,[2],inactive
same,Potency,[3],inactive
same,Potency,[4],inactive
same,Potency,[6],inactive
same,Potency,[15],19.6 µM (active) and 5.45 µM (active)
same,Potency,[16],inactive
same,Potency,[7],inactive
same,Potency,[8],inactive
same,Potency,[9],inactive
same,Potency,[11],inactive
same,Potency,[20],13.9 µM (active) and 12.2 µM (active)
same,"activity change, positive = activation",[17],-65.4% and -61.8%
same,Potency,[12],inactive
same,Potency,[18],inactive
same,Potency,[13],inactive
same,Potency,[14],inactive
NNC(=O)c1cccnc1,Potency,[1],inactive
same,Potency,[2],inactive
same,Potency,[3],inactive
same,Potency,[4],inactive
same,Potency,[19],inactive
same,Potency,[6],inactive
same,Potency,[7],inactive
same,Potency,[8],inactive
same,Potency,[9],inactive
same,outcome,[10],inactive
same,Potency,[11],inactive
same,Potency,[12],inactive
same,Potency,[13],inactive
same,Potency,[14],inactive
Clc1cccc2ccccc12,Potency,[1],inactive
same,Potency,[2],inactive
same,Potency,[3],inactive
same,Potency,[4],inactive
same,Potency,[19],inactive
same,Potency,[6],inactive
same,Potency,[7],inactive
same,Potency,[8],inactive
same,Potency,[9],inactive
same,outcome,[10],inactive
same,Potency,[11],inactive
same,Potency,[12],inactive
same,Potency,[18],inactive
same,Potency,[13],inactive
same,Potency,[14],inactive
NCC(CC(=O)O)c1ccc(Cl)cc1 (stereo not given),"viability change, negative = cytotoxic",[1],4.17% [at 0.349 µM]
same,"activity change, negative = inhibition",[2],0.511% [at 0.435 µM]
same,"viability change, negative = cytotoxic",[3],7.94% [at 0.349 µM]
same,"activity change, negative = cytotoxicity",[4],8.53% [at 0.349 µM]
same,"viability change, negative = cytotoxic",[6],7.5% [at 0.349 µM]
same,"activity, negative = inhibition",[15],-1% [at 0.349 µM]
same,activation,[16],-1% [at 0.349 µM]
same,activation,[7],16.4% [at 0.349 µM]
same,"activity change, negative = cytotoxicity",[8],-2.38% [at 0.29 µM]
same,activation (H2AX phosphorylation),[9],0.429% [at 0.582 µM]
same,"activity change, negative = cytotoxicity",[11],-1.04% [at 0.582 µM]
same,"activity change, positive = activation",[17],2.78% [at 0.349 µM]
same,"activity change, negative = cytotoxicity",[12],-0.0323% [at 0.29 µM]
same,"activity change, negative = cytotoxic",[18],7.97% [at 0.29 µM]
same,cytotoxicity,[13],-11.1% [at 0.29 µM]
same,"activity change, negative = cytotoxic",[14],-1.34% [at 0.29 µM]
C=CC(=O)OCC(C)O (stereo not given),Potency,[1],inactive
same,Potency,[2],inactive
same,Potency,[3],inactive
same,Potency,[4],inactive
same,Potency,[5],inactive
same,Potency,[6],inactive
same,Potency,[15],inactive
same,Potency,[16],inactive
same,Potency,[7],inactive
same,Potency,[9],inactive
same,Potency,[11],inactive
same,Potency,[12],inactive
same,Potency,[13],inactive
same,Potency,[14],inactive
COc1ccc(-c2ccccc2)cc1NNC(=O)OC(C)C,Potency,[1],63.7 µM (active)
same,Potency,[2],inactive
same,Potency,[3],inactive
same,Potency,[4],inactive
same,Potency,[5],63.7 µM (active)
same,Potency,[15],35.8 µM (active)
same,Potency,[16],inactive
same,Potency,[8],inactive
same,Potency,[9],inactive
same,outcome,[10],inactive
same,Potency,[20],31.9 µM (active)
same,"activity change, positive = activation",[17],-62.9%
same,Potency,[18],51 µM (active)
same,Potency,[13],inactive

# From PubChem BioAssay (Tox21)
